Measurements published in PubChem BioAssay (NCATS).
“And” between values parts separate entries of the source, which are not always exact repeats. Identical values can stand only once. Results filed as inconclusive are left out. The source made the active and inactive calls. Unless noted, calls follow the shape of the dose curve; as a rule, active = well fitted inhibition curve with a large enough effect; inconclusive = small, poorly fitted or top-dose-only effect; inactive = flat fitted curve, though single readings scatter.

tested on: not listed separately; test: qHTS assay for small molecule antagonists of retinoid X receptor alpha signaling (AID 588546; active = well fitted inhibition curve with a large enough effect in the signal ratio, with a control signal flat, not every such curve was filed as active; the % refers to the signal ratio;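 as to max response: cells stimulated with 9-cis-retinoic acid as agonist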); conditions: HEK293T RXRa-UAS-bla, beta-lactamase ratio, antagonist mode; measured here: W530 green channel, cytotoxicity proxy
Method in brief: (§1)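 Beta-lactamase reporter inhibition, read as CCF4 fluorescence ratio (ex 405, em 460/530 nm) after 2 h at RT. HEK293T UAS-bla cells, 2500/well, were stimulated with 9-cis-RA at 500 or 100 nM final alongside test compound for 18 h at 37 C.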
% is scaled to controls: 0 for no effect and ±100 for the full control effect; potency is read from the fitted curve at half-maximal effect.

Row | SMILES | max response
1 | OCc1c[nH]c2ccccc12 | 2.29%
2 | O=C(Oc1ccccc1)c1ccccc1O | 8.83% and -6.1%
3 | c1ccc2occc2c1 | -13.5% and -7.35%
4 | Nc1ccc(O)cc1 | -3.95%
5 | O=C(NO)c1ccccc1 | -10.6%
6 | CCCCC(CC)COC(=O)c1ccccc1C(=O)O (centres undefined) | -0.199% and -12.8%
7 | CCCCCCCCCCCCCCCC[n+]1ccccc1 | 11.3%
8 | Cc1ncc(CO)c(CO)c1O | -0.0047%
9 | Oc1ccccc1 | -7.3% and -10.8% and -13%
10 | CC(=O)OC/C=C(C)/C=C/C=C(C)/C=C/C1=C(C)CCCC1(C)C | 10.5%
11 | CCN(CC)CCOc1ccc(/C(=C(\Cl)c2ccccc2)c2ccccc2)cc1 | -2.07%
12 | Cc1ccc(O)cc1 | -4.07%
13 | COc1cc(C=O)ccc1O | -4.04% and -15.4%
14 | CCCC(=O)c1cc(O)c(O)cc1O | 4.85%
15 | O=C(c1ccccc1)c1ccccc1 | -0.815% and -2.27%
16 | CC(C)(c1ccc(O)cc1)c1ccc(O)cc1 | -4.03% and -11.6%
17 | COC(=O)c1c(Cl)c(Cl)c(C(=O)OC)c(Cl)c1Cl | -11.5%
18 | CC(C)C(C)(C)C(C)(C)C(C)(C)S | -12% and -14.7%
19 | Brc1ccccc1-c1ccccc1 | 1.21%
20 | CC(C)(C)c1ccc(O)c(O)c1 | 3.05% and -10.4%
21 | O=C(Oc1ccccc1)c1cccc(C(=O)Oc2ccccc2)c1 | 0.814%
22 | Nc1cccc2c(N)cccc12 | 0.949% and -3.88%
23 | OCCOCCN1CCN(C(c2ccccc2)c2ccc(Cl)cc2)CC1 (centres undefined) | 2.38%

target: Retinoic acid receptor RXR-alpha (Homo sapiens) (UniProt P19793); test: as above; conditions: HEK293T RXRa-UAS-bla, beta-lactamase ratio, antagonist mode
Method in brief: as §1

Sequence of Retinoic acid receptor RXR-alpha (Homo sapiens) (P19793 whole entry, looked up): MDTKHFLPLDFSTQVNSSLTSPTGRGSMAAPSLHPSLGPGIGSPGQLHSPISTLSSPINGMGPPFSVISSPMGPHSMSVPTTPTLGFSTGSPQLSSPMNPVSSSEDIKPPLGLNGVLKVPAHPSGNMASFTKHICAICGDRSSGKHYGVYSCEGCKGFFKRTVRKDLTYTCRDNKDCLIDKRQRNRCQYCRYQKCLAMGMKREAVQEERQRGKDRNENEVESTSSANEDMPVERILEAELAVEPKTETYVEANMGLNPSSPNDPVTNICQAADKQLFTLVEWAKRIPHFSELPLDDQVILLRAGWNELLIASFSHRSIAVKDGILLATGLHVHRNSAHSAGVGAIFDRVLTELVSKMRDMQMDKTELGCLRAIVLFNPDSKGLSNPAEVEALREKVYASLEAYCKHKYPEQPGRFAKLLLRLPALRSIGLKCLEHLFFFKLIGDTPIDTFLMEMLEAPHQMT

Row | SMILES | max response | Potency
24 | OCc1c[nH]c2ccccc12 | -2.51% (inactive) | 
25 | O=C(Oc1ccccc1)c1ccccc1O | 0.088% (inactive) and -1.29% (inactive) | 
26 | c1ccc2occc2c1 | 6.36% (inactive) and -5.03% (inactive) | 
27 | Nc1ccc(O)cc1 | -4.53% (inactive) | 
28 | O=C(NO)c1ccccc1 | -9.23% (inactive) | 
29 | CCCCC(CC)COC(=O)c1ccccc1C(=O)O (centres undefined) | -7.29% (inactive) and -5.81% (inactive) | 
30 | CCCCCCCCCCCCCCCC[n+]1ccccc1 | -34.1% (inactive) | 
31 | Cc1ncc(CO)c(CO)c1O | 7.42% (inactive) | 
32 | Oc1ccccc1 | 17.6% (inactive) and -10.1% (inactive) and 2.32% (inactive) | 
33 | CC(=O)OC/C=C(C)/C=C/C=C(C)/C=C/C1=C(C)CCCC1(C)C | 0.429% (inactive) | 
34 | CCN(CC)CCOc1ccc(/C(=C(\Cl)c2ccccc2)c2ccccc2)cc1 |  | 39.8 µM (active)
35 | Cc1ccc(O)cc1 | 9.57% (inactive) | 
36 | COc1cc(C=O)ccc1O | 30% (inactive) and 5.74% (inactive) | 
37 | CCCC(=O)c1cc(O)c(O)cc1O | 15.9% (inactive) | 
38 | O=C(c1ccccc1)c1ccccc1 | 29.2% (inactive) and -10.9% (inactive) | 
39 | CC(C)(c1ccc(O)cc1)c1ccc(O)cc1 | -28% (inactive) and 10.2% (inactive) | 
40 | COC(=O)c1c(Cl)c(Cl)c(C(=O)OC)c(Cl)c1Cl | 4.25% (inactive) | 
41 | CC(C)C(C)(C)C(C)(C)C(C)(C)S | 11.7% (inactive) and -0.658% (inactive) | 
42 | Brc1ccccc1-c1ccccc1 | -2.01% (inactive) | 
43 | CC(C)(C)c1ccc(O)c(O)c1 | -35.8% (inactive) and -24.1% (inactive) | 
44 | O=C(Oc1ccccc1)c1cccc(C(=O)Oc2ccccc2)c1 | -33.4% (inactive) | 
45 | Nc1cccc2c(N)cccc12 | -3.27% (inactive) and -4.14% (inactive) | 
46 | OCCOCCN1CCN(C(c2ccccc2)c2ccc(Cl)cc2)CC1 (centres undefined) | -14.3% (inactive) | 

target: Voltage-gated inwardly rectifying potassium channel KCNH2 (Homo sapiens) (UniProt Q12809); test: qHTS Assay for Small Molecule Inhibitors of the Human hERG Channel Activity (AID 588834); conditions: U2OS BacMam hERG, FluxOR thallium flux fluorescence; series mostly up to 92.2 µM; activity change, negative = inhibition: at the top concentration;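 also: lower thallium flux fluorescence means stronger hERG block; nearly all actives have a fitted effect of over 50% in size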; as to activity change, negative = inhibition: top concentration of the series differs between compounds
Method in brief: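 U2OS cells BacMam-transduced with hERG, 2000 cells/well, compound ~10 min at 37 °C before stimulation buffer. FluxOR thallium flux fluorescence read kinetically on FDSS; decrease indicates block; AC50 from Hill fits.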

Sequence of Voltage-gated inwardly rectifying potassium channel KCNH2 (Homo sapiens) (Q12809 whole entry, looked up): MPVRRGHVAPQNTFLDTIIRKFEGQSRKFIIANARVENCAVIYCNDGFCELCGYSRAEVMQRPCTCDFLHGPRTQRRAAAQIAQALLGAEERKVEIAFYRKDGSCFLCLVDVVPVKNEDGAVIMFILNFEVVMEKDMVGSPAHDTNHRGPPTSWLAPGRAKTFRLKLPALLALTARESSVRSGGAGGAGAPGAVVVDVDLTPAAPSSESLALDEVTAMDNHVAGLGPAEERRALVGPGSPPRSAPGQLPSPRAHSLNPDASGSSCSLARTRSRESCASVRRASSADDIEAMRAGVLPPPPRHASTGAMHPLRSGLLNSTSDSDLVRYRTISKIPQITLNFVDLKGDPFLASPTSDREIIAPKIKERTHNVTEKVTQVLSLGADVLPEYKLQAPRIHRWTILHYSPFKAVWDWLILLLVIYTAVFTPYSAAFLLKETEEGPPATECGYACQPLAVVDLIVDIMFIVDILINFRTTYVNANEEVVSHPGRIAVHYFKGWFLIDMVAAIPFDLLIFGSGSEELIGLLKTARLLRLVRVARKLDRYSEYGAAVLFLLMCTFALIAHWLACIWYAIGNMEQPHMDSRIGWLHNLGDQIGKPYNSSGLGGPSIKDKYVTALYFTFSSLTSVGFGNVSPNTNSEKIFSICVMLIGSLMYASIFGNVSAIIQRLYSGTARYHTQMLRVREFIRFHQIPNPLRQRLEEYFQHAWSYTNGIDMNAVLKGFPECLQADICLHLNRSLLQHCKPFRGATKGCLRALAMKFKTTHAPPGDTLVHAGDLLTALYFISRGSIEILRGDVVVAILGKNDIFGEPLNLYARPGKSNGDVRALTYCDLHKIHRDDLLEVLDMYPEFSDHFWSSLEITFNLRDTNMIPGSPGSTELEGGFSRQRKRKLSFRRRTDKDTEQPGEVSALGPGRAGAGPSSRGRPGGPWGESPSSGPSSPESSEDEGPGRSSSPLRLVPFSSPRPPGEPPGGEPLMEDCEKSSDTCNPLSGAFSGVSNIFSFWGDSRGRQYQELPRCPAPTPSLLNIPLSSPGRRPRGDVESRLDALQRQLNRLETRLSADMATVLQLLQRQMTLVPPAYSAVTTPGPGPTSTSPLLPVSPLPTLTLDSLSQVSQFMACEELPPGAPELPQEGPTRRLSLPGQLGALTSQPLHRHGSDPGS

Row | SMILES | Potency | activity change, negative = inhibition
47 | CCCCCCCCCCCCCCCC[N+](C)(C)Cc1ccccc1 | 22.4 µM (active) | 
48 | OCc1c[nH]c2ccccc12 |  | 2.29% (inactive)
49 | c1ccc2occc2c1 |  | 4.57% (inactive)
50 | Nc1ccc(O)cc1 |  | -18.9% (inactive)
51 | O=C(NO)c1ccccc1 |  | 1.79% (inactive)
52 | CCCCC(CC)COC(=O)c1ccccc1C(=O)O (centres undefined) |  | -11.4% (inactive)
53 | Nc1ncnc2nc[nH]c12 |  | 3.65% [at 46.1 µM] (inactive)
54 | Oc1ccccc1 |  | 2.4% (inactive)
55 | CC(=O)OC/C=C(C)/C=C/C=C(C)/C=C/C1=C(C)CCCC1(C)C |  | 4.23% (inactive)
56 | CC(NCCC(c1ccccc1)c1ccccc1)c1ccccc1 (centres undefined) | 2.24 µM (active) | 
57 | Cc1ccc(O)cc1 |  | 2.23% (inactive)
58 | COc1cc(C=O)ccc1O |  | 8.34% (inactive)
59 | CCCC(=O)c1cc(O)c(O)cc1O |  | -5.72% (inactive)
60 | Nc1c2ccccc2nc2ccccc12 |  | -15% (inactive)
61 | CC(C)C(C)(C)C(C)(C)C(C)(C)S |  | 4.73% (inactive)
62 | Nc1ccc2cc3ccc(N)cc3nc2c1 | 12.6 µM (active) | 
63 | C[C@]12CCC(=O)C=C1CC[C@@H]1[C@@H]2[C@@H](O)C[C@@]2(C)[C@H]1CC[C@]2(O)C(=O)COC(=O)CCC(=O)O |  | 16.9% [at 46.1 µM] (inactive)
64 | CN1CCCN(C(c2ccccc2)c2ccc(Cl)cc2)CC1 (centres undefined) | 8.91 µM (active) | 
65 | CC(C)(C)c1ccc(O)c(O)c1 |  | 2.77% (inactive)
66 | Nc1cccc2c(N)cccc12 |  | -7.75% (inactive)
67 | COc1cccc2c1[C@@H]1CN(CCCCn3c(=O)[nH]c4c(sc5ncc(-c6ccccc6)nc54)c3=O)C[C@@H]1CO2 | 5.01 µM (active) | 
68 | CN1CCC(Nc2ncc3ncnc(Nc4ccc(F)c(Cl)c4)c3n2)CC1 | 12.6 µM (active) | 
69 | O=[N+]([O-])c1ccc(O)c2ncccc12 |  | 1.74% [at 46.1 µM] (inactive)
